The sample as a whole holds a higher share of hits than the screen did.
KDM5B inh – Primary screen for KDM5B Histone Demethylases FDH-coupled qHTS; 220,000 tested, 2.6% active; KDM5B demethylase, FDH-coupled NADH fluorescence (FDH is formaldehyde dehydrogenase); AID 1347165, 2019; Potency, µM (series often up to 57.7 µM), most hits filed as inhibitors; active = well fitted inhibition curve with a large enough effect; note: 0% is about no effect; nearly all actives have a fitted effect of over 70% in size
Target sequence (Q9UGL1 whole entry, looked up): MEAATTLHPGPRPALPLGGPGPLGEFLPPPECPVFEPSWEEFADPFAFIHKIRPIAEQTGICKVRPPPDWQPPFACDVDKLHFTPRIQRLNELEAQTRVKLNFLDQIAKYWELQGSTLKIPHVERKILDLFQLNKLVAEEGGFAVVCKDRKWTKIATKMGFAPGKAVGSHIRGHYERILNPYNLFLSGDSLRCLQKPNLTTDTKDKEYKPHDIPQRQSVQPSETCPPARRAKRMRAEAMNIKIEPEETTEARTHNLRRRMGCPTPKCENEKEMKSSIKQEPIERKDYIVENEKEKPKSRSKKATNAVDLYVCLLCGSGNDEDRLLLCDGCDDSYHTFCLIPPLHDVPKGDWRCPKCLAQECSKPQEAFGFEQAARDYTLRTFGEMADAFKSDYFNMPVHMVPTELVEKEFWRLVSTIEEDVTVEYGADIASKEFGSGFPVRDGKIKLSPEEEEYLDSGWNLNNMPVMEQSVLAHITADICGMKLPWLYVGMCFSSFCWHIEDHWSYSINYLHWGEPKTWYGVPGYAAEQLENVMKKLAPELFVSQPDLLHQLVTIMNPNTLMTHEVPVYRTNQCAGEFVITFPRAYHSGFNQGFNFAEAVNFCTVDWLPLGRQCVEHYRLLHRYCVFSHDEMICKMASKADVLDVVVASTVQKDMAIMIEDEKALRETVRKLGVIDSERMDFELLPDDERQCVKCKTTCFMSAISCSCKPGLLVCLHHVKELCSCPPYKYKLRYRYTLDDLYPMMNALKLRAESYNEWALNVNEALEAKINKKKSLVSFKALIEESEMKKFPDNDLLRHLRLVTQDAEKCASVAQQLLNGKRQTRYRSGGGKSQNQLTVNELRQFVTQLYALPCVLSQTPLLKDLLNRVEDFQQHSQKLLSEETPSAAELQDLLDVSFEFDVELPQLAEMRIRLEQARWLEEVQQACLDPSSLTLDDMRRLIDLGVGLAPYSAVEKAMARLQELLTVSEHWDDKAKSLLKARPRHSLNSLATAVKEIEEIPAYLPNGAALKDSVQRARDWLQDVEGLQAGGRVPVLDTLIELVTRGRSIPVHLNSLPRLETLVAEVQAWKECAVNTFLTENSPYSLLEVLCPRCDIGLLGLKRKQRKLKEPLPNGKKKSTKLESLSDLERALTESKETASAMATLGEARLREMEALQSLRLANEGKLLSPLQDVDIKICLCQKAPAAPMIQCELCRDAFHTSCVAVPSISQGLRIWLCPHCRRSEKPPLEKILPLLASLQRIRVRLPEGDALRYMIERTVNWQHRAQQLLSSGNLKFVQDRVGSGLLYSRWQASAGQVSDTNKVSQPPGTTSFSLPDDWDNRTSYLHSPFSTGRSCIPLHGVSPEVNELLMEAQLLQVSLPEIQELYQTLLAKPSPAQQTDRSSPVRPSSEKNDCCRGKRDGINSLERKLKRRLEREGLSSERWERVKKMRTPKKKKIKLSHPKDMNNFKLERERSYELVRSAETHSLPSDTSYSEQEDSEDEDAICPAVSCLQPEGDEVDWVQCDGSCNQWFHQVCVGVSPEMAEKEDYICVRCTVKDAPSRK
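KDM5BΔAP (200 nM final) in 50 mM HEPES pH 7.5, 0.01% Tween-20 was preincubated 10 min at RT with compound over a concentration range. Substrate mix (H3K4me3 12.5 µM, α-KG 25 µM, Fe²⁺, ascorbate, NAD⁺, FDH) was added, and NADH fluorescence change over 30 min gave dose-response curves.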
* = called active by the depositor. Potency is the fitted concentration of half-maximal effect.

`CN1CCN(c2ccc(NC(=O)CCc3ncc(-c4ccc(Cl)cc4)o3)cc2)CC1` gave KDM5B inh inactive.
Screening CC(C)CN1CCN(c2nc3c(c(=O)[nH]c(=O)n3C)n2CCc2ccccc2)CC1 returned KDM5B inh inactive.
For Cc1ccc(C(=O)CC(Nc2ccc(Cl)cc2)c2ccccc2)cc1 (centres undefined) the results were KDM5B inh inactive.
Screening CCOCC1(C)COc2ccc(C(=O)Nc3ccc(Cl)cc3)cc2N1 (centres undefined) returned KDM5B inh 28.2µM*.
`CC1=C/C(=N\NC(=S)Nc2ccccc2F)CC1` gave KDM5B inh inactive.
Cn1ccc2ccc(-c3nc(C4CCOC4)no3)cc21 (centres undefined) was read as KDM5B inh inactive.
For Cc1nc(C)c(C(=O)NCc2cccnc2)s1 the results were KDM5B inh inactive.
Screening Cc1noc(C)c1-c1cc2c(c(-c3cccnc3)c1)C(=O)N(C)C2 returned KDM5B inh inactive.
For CCN(CC)c1ccc2nnc(CCC(=O)N3CCOCC3)n2n1 the results were KDM5B inh inactive.
Screening COc1cc(F)ccc1-c1nccc2c(=O)cc(N3CCOCC3)oc12 returned KDM5B inh 35.5µM*.
Screening CN(CCc1ccccc1)CC[C@@H]1CC[C@H](O)[C@@H](C(=O)NC2CCCCC2)O1 returned KDM5B inh inactive.
CCc1ccc2oc(=O)cc(-c3oc4ccccc4c3NC(C)=O)c2c1 was read as KDM5B inh inactive.
COc1ccc(-c2ccnc(-c3nnc(C)n3Cc3ccccc3)c2)cc1OC was read as KDM5B inh 35.5µM*.
For CN(c1ccccc1)c1cc(=O)c2ccnc(N3CCN(c4ccccn4)CC3)c2o1 the results were KDM5B inh inactive.
O=C(N[C@H](Cc1ccncc1)C1CC(O)C1)c1ccc(CO)o1 (some centres undefined) was read as KDM5B inh inactive.
`Fc1cc(Br)ccc1NC(=S)NCc1cccs1` gave KDM5B inh inactive.
Screening O=C(Cc1ccc2c(c1)CCC2)OCc1ccc([N+](=O)[O-])cc1 returned KDM5B inh inactive.
Screening O=[N+]([O-])c1ccccc1S(=O)(=O)Nc1ccccc1-n1cccn1 returned KDM5B inh inactive.
Screening CC(=O)c1cccc(Nc2c3c(nc4nc(-c5cccs5)nn24)CCCC3)c1 returned KDM5B inh inactive.
For COc1cc(C)c(C)cc1S(=O)(=O)n1nnc2ccccc21 the results were KDM5B inh inactive.
For O=C(NC1CCCC1)c1cccc(I)c1 the results were KDM5B inh inactive.
Screening Cc1ccc(/C=C/C(=O)Oc2ccc(-c3ccc(C#N)cc3)cc2)o1 returned KDM5B inh inactive.
Screening COc1cc(F)ccc1-c1cc2c(nc1-c1ccccc1)nc(C(=O)NCCN(C)C)n2C returned KDM5B inh 31.6µM*.
For Cc1nnc(-c2cc(-c3cccc(OC(F)(F)F)c3)ccn2)n1CCN1CCOCC1 the results were KDM5B inh inactive.
`CCOC(=O)c1sc(N)c(C#N)c1CSc1ccc(C)cc1C` gave KDM5B inh inactive.
Screening COc1ccc(-c2noc([C@@H]3CCCN3C(=O)Cc3ccc(F)cc3)n2)cc1 returned KDM5B inh inactive.
Screening CONC(=O)C(NC(=O)C12CC3CC(CC(C3)C1)C2)C(C)C (centres undefined) returned KDM5B inh inactive.
`O=C1CC(c2ccccc2)N(C(=O)C2CC2)CCCN(C(=O)c2ccc3cc[nH]c3c2)CCN1` (centres undefined) gave KDM5B inh 28.2µM*.
`CCC(O)CNc1ccc(-c2nc(COC)no2)cn1` (centres undefined) gave KDM5B inh 31.6µM*.
`Cc1ccc(Nc2nc(CSc3nnnn3C3CCCC3)cs2)cc1` gave KDM5B inh inactive.
`Clc1ccc(-c2ccc(CNCC3CCNCC3)o2)c(Cl)c1` gave KDM5B inh inactive.
Cc1ccc(C(=O)NC2CCCc3ccccc32)c(C)c1 (centres undefined) was read as KDM5B inh inactive.
COc1cc(C2CC(=O)Nc3nc(-c4ccccc4)[nH]c(=O)c32)cc(OC)c1O (centres undefined) was read as KDM5B inh inactive.
`CNC(=O)c1cc(-c2ccc(O)c(F)c2)cc2c1OCCN2Cc1cccnc1` gave KDM5B inh 28.2µM*.
`CCCc1noc(-c2cccn3c(CNC(=O)c4ccc(C)cc4)nnc23)n1` gave KDM5B inh 25.1µM*.
COCCN1C(=O)C(=O)/C(=C(/O)c2ccc(OC)cc2C)C1c1ccncc1 (centres undefined) was read as KDM5B inh inactive.
`CC(C)CN1C(=O)c2ccccc2C(C(=O)NCc2ccccn2)C12CCCCC2` (centres undefined) gave KDM5B inh inactive.
For Cc1ccc(S(=O)(=O)OCCCCOS(=O)(=O)c2ccc(C)cc2)cc1 the results were KDM5B inh inactive.
For Cc1nccc(-c2ccccc2)c1C(=O)N1CCCC[C@H](N(C)C)C1 the results were KDM5B inh inactive.
For COc1cc(OC)c(NC(=O)CCOc2cc(C)ccc2C)cc1Cl the results were KDM5B inh inactive.
CCCn1c(SCc2ncc(-c3ccc(F)cc3)o2)n[nH]c1=O was read as KDM5B inh inactive.
`COc1ccc(OC)c(CN2CCNc3cnc(Nc4ccccc4)cc3C2)c1` gave KDM5B inh 35.5µM*.
For CNC(=O)c1cc2cc(-c3c(C)noc3C)nc(-c3cccc(OC)c3OC)c2o1 the results were KDM5B inh inactive.
Cn1c(C(=O)N2CCN(C(=O)C(C)(C)C)CC2)cc2ccccc21 was read as KDM5B inh inactive.
`Cc1cc(C(=O)Nc2ccccc2SC2CCCC2)c(C)o1` gave KDM5B inh inactive.
O=S(=O)(c1ccc(F)cc1)n1cc(Cl)cn1 was read as KDM5B inh inactive.
For CCOc1ccccc1Nc1nc(-c2cc3cc(Cl)ccc3oc2=O)cs1 the results were KDM5B inh inactive.
For O=S(=O)(c1ccc(-n2cccn2)cc1)N1CCCC2(CCNC2)C1 (centres undefined) the results were KDM5B inh inactive.
`COc1ccc(F)cc1-c1ccc(C(=O)NCCCn2ccnc2C(C)C)cn1` gave KDM5B inh 28.2µM*.
For CCn1cc(CN2CCC(c3[nH]ncc3-c3ccccc3C)CC2)cn1 the results were KDM5B inh inactive.
`Fc1ccc(C2=Nc3ccc(Br)cc3NC(c3cccs3)=N2)cc1` gave KDM5B inh inactive.
`O=C(CSc1ccccc1C(=O)O)Nc1ccc2c(c1)OCCCO2` gave KDM5B inh inactive.
For C=C(C)CSC1=C(C#N)C(c2sccc2C)CC(=O)N1 (centres undefined) the results were KDM5B inh inactive.
`CCOc1ccccc1N1CCN(C(=O)CNC(=O)c2ccc(OC)c(OC)c2)CC1` gave KDM5B inh inactive.
COc1cccc(Nc2nc3ccccc3nc2NS(=O)(=O)c2cc(C)ccc2C)c1 was read as KDM5B inh inactive.
`Cc1ccc(CC(=O)NC2CCC(C)CC2)cc1` (centres undefined) gave KDM5B inh inactive.
